{"source": "PubChem BioAssay (NCATS)", "note": "Values without a mark were called inactive. Calls of active or inactive are those of the source. The call rests on the fitted dose curve; in most records, active means well fitted curve in the direction sought with a large enough effect; inconclusive means small, poorly fitted or top-dose-only effect, or another doubt; inactive means no such curve, though single readings can be large or run the other way. Potency means the concentration at half of the fitted maximal effect.", "data": [{"assay": "Cellular Toxicity (caspase-3) BJ (AID 658);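 on caspase-3 activation: 0% = DMSO basal and 100% = 10 µM staurosporine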", "details": "BJ fibroblasts, luminescence; Potency: caspase-3 activation; series mostly up to 91.7 µM; caspase-3 activation: at the top concentration", "text": "NIH Chemical Genomics Center [NCGC]\nNIH Molecular Libraries Screening Centers Network [MLSCN]\nNational Institutes of Environmental Health Sciences [NIEHS]\nNational Toxicology Program [NTP]\nWe have developed a 1536-well cell-based assay for quantitative high throughput screening (qHTS) against a number of cell lines to determine in vitro caspase 3/7 activity of small molecules. This particular assay uses BJ cell line which is derived from normal human foreskin fibroblast.\nNCGC Assay Protocol Summary:\nThe Caspase-Glo 3/7 assay (Promega) is a homogeneous method to measure caspase-3 and caspase-7 activities in cultured cells. The quantitation of caspase 3/7 activity is based on the cleavage of a peptide-aminoluciferin substrate. After caspase cleaves the substrate the free aminoluciferin is liberated and serves as the substrate of luciferase, which generates the light. The luminescent signal is proportional to amount of caspase 3/7 activity present.\nUsing the Caspase-Glo 3/7 assay, the amount of caspase 3/7 activity was measured in the BJ cell line with complete culture medium following compound treatment for 16 hours. The assay was performed in opaque white 1536-well plates. In the screen, staurosporine and tamoxifen were used as positive controls. Library compounds were measured for their ability to cause the activation of caspase 3/7 in the cell line, as reflected by an increase in luminescence signal, in a concentration-dependent manner. Data were normalized to the controls for basal activity (DMSO only) and 100% stimulation (10 uM staurosporine). AC50 values were determined from concentration-response data modeled with the standard Hill equation.\nqHTS protocol for caspase 3/7 assay in the BJ cells\n[Step] [Parameter] [Value] [Description]\n1. Reagent; 5 uL; 1000 the BJ cells/well\n2. Time; 5 hr; 37 °C incubation\n4. Controls; 23 nL; Tamoxifen 0.23 uM to 100 uM & staurosporine 1.4 pM to 100 uM\n5. Time; 16 hr; 37 °C incubation\n6. Reagent; 5 uL; Caspase-Glo 3/7 reagent\n7. Time; 1 hr; Room Temperature\n8. Detection; Luminescence; Viewlux plate reader\nKeywords: caspase 3/7, apoptosis, the BJ cell line, luminescence, NTPHTS, NTPHTS_NCGC, NIEHS, EPA, DSSTox, MLSMR, MLSCN, NIH Roadmap, qHTS, NCGC", "units": {"caspase-3 activation": "%"}, "values": [{"compound": "CC(C)S", "caspase-3 activation": 0.601}, {"compound": "CN(C)c1ccc(Cc2ccc(N(C)C)cc2)cc1", "caspase-3 activation": -0.555}, {"compound": "Cc1ccc(N)cc1[N+](=O)[O-]", "caspase-3 activation": 0.667}, {"compound": "CCCCCCCCOc1ccc(C(=O)O)cc1", "caspase-3 activation": -2.58}, {"compound": "Nc1ccc(-c2ccc(N)c(O)c2)cc1O", "caspase-3 activation": -1.11}, {"compound": "CC(=O)OC1CC(C)OC(C)O1", "note": "(stereo not given)", "caspase-3 activation": 0.238}, {"compound": "Oc1c(Cl)cc(Cl)c(Cl)c1Cl", "caspase-3 activation": -2.66}, {"compound": "CC(=O)Nc1cccc(C)c1", "caspase-3 activation": -0.104}, {"compound": "Nc1cc([N+](=O)[O-])ccc1O", "caspase-3 activation": 1.37}, {"compound": "Nc1ccccc1O", "caspase-3 activation": 2.92}, {"compound": "C=C1CC[C@H](O)C/C1=C/C=C1\\CCC[C@]2(C)[C@@H]([C@H](C)CCCC(C)C)CC[C@@H]12", "caspase-3 activation": 1.4}, {"compound": "CCCCC(CC)COCCCN", "note": "(stereo not given)", "caspase-3 activation": 2.01}, {"compound": "O=[N+]([O-])c1ccccc1Nc1ccccc1", "caspase-3 activation": -0.573}, {"compound": "O=C1OC(=O)c2ccccc21", "caspase-3 activation": -0.392}, {"compound": "Cc1cc(=O)oc2cc(O)cc(O)c12", "caspase-3 activation": -1.12}, {"compound": "CC(/C=C/C=C(C)/C=C/C(=O)O)=C\\C=C\\C=C(C)\\C=C\\C=C(C)\\C=C\\C(=O)O", "caspase-3 activation": -7.6}, {"compound": "CC(=O)CC(=O)Nc1ccccc1", "caspase-3 activation": -0.133}, {"compound": "CCNC(=S)NCC", "caspase-3 activation": -0.108}, {"compound": "Cc1ccc2ccc3cccc4ccc1c2c34", "caspase-3 activation": -0.51}, {"compound": "CC(=O)c1ccc(Cl)c(Cl)c1Cl", "caspase-3 activation": -0.781}, {"compound": "c1ccc(COCc2ccccc2)cc1", "caspase-3 activation": 0.0488}, {"compound": "CCOC(=O)C1OC1c1ccccc1", "note": "(stereo not given)", "caspase-3 activation": -0.105}, {"compound": "c1ccc(Nc2cccc3ccccc23)cc1", "caspase-3 activation": 0.607}, {"compound": "Nc1ccc(N)c(Cl)c1", "caspase-3 activation": -0.943}, {"compound": "O=[N+]([O-])c1cccc(I)c1", "caspase-3 activation": -0.418}, {"compound": "Cc1cc2nc(N)sc2cc1C", "caspase-3 activation": -8.71}, {"compound": "C=CC(=O)OCCCCCCOC(=O)C=C", "caspase-3 activation": 21.6}, {"compound": "OCC(CO)(CBr)CBr", "caspase-3 activation": -2.25}, {"compound": "CCCCCCCCC1CO1", "note": "(stereo not given)", "caspase-3 activation": 1.46}, {"compound": "Cc1ccc(O)c(N)c1", "caspase-3 activation": -1.17}, {"compound": "C1CCCNCC1", "caspase-3 activation": -1.1}, {"compound": "c1cc2c3c(c1)ccc1cccc(c13)C2", "caspase-3 activation": 1.61}, {"compound": "COc1ccc(C)cc1N", "caspase-3 activation": -0.148}, {"compound": "CC/C=C/C/C=C/C/C=C/CCCCCCCC(=O)OCC", "caspase-3 activation": 0.295}, {"compound": "CCCCCCN", "caspase-3 activation": 1.33}, {"compound": "C[C@@H]1CC2(OC(O)[C@]3(C)O[C@H]23)O[C@H]2C[C@@]3(C)[C@@H]4CC[C@H]5C(C)(C)C(O[C@@H]6OC[C@@H](O)[C@H](O)[C@H]6O)CC[C@@]56C[C@@]46CC[C@]3(C)[C@@H]12", "note": "(stereo not given in full)", "Potency": "31.6 µM (active)"}, {"compound": "Oc1ccc2c(c1)OCO2", "caspase-3 activation": 0.237}, {"compound": "C/C(Cl)=C/CCl", "caspase-3 activation": 0.119}, {"compound": "Cc1ccc(S(N)(=O)=O)cc1", "caspase-3 activation": 0.448}, {"compound": "CC(=O)OC(C(=O)c1ccccc1)c1ccccc1", "note": "(stereo not given)", "caspase-3 activation": 0.0904}]}]}
